Results as given in PubChem BioAssay AID1508600 (Functional Genomics Laboratory (NCATS/FGL), 2020).
The whole screen tested about 53,000 sequences, of which about 3,700 (7%) were called active. This excerpt belongs to a sample that is enriched for actives. Unmarked numbers belong to inactive results.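 How the source made its calls: active means gene knockdowns whose robust z-score for IL-1 alpha signal is at least 2 or at most -2, so actives lie on both sides; inactive means the rest.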

experiment: Components of the Cytosolic LPS Sensing Pathway: Gene Identification via Genome-wide siRNA Screen; details: RAW264.7 macrophages, IL-1a HTRF, actives lie on both sides, screened at 100 nM (by protocol), cells primed 5 h with Pam3CSK4 first;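 further: robust z of the log signal after scaling to non-targeting control siRNA wells of the plate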
Method in brief: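 Three distinct siRNAs per gene were tested singly at 100 nM in RAW264.7 macrophages. Following Pam3CSK4 priming and 24 hour LipidA transfection, IL-1a secretion was read by HTRF.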

Sequence	z-score
CCAUACAAGUAUCCGAACUTT against 1700102P08Rik	1.03
GGCUUUCCGCGCUAUUGAUTT against Pcmtd2	-0.027
CGGCUUACGCAUGUCUAUGTT against Polr2a	-2.01 (active)
CCAUCUGCAUCAAGAGAAATT against Kirrel2	0.709
GGAGCUGGAGUACGACUACTT against Tmem30b	-0.891
GGAUCCCAGAUUGAAAACUTT against Rnf5	-0.92
GGAGAAAGAGACGGACAACTT against Fgfr1	2.8 (active)
GGAUAGUCAGAAAUGGAAATT against Chmp4c	-0.43
GGACAAGGCAACACAUACCTT against Csnk1a1	2.58 (active)
GCUAGAGGAGUUUCUAAACTT against Clu	0.0975
GGUGAGAUUACUGAAAGAATT against Plod2	-0.0899
GGAAGCCUAGUUUUUUUAATT against Csnk2a1	2.89 (active)
CCACCAGAAUCCUAACACATT against Nucb2	2.55 (active)
GGACGAAGAGGAGAAAGAGTT against Ccdc184	-1.25
GGAUCUGAAGGAAUACUUUTT against Lmf1	1.69
CCAUUGCAUAUUUAGUAGCTT against Sox11	-0.765
GGGCAUCUCAGAUUUAGCUTT against Cct3	-0.0572
GGUUACGUGUUUGUAUCUATT against Higd1a	-0.395
GAUCUUAUAUGUUGGUGGUTT against Vmn1r29	-0.31
CGAAGUGAGAAUUGAAUUUTT against Zp2	1.51
GGCUGGGAAAAAAAAAGAATT against Ifi205	0.704
CCAAACUUUUGUGGAACAGTT against Galnt9	0.0294

Sequence	z-score
GGAAAUAUUGAUGCUGCUGTT against Ttc39a	1.09
GCCACCAUUAAAAGACUGATT against Gdnf	0.737
GGAAGAGUGUCUAAAUGUATT against Cbwd1	0.849
GGCUUUUCUGCCAUUUAUGTT against Sox18	0.23
GGAAAACUUUAGCUACAAATT against Ppp4r4	-0.231
GCCAAAUAUUAUUCCUACATT against Sec63	-0.282
GGCCAAGAAACAUGCCCUATT against Pbx2	0.168
GCUAAAAGGCUACGGGAGUTT against Bhlhe23	-0.266
GGUACUUUACACUGAACAATT against Serpinb13	2.91 (active)
GGUUAAAUAUGUAAACCACTT against Slco2b1	0.0949
GGUCUCUGGUAAGAAGAGCTT against Zfp276	2.95 (active)
GAAGAGGGCACCUAGUUUCTT against Cox7b	0.249
GGCAUUGACAUCAUGUACUTT against Agxt	1.1
GGAUAUAUUGAAAUGCCCATT against Zbtb14	0.394
GCCGAGAGAGCCAAUACAATT against Tbc1d16	0.248
GCAAGAGACCAUGAGAAAUTT against Ccdc18	-0.149
GGACAUGGUACCACAGGAGTT against Tenm4	0.643
GGGUUUAUAAAACUGAAGUTT against Cav2	0.672
GCAUGCCUAAAUUUGGGACTT against Fyb	0.805
GGAUGACUUGAUUAUCUUUTT against Adrm1	0.603
CGAGCACACUUUUGAAGAATT against Gm5089	1.33
GGUUUACCCAUCUUGGCCATT against Vwf	-0.501

Sequence	z-score
GCCUAAGCCUACCAAACGATT against Ints3	0.0965
UGGUCACCUUUCUCUUAUUTT against Tas2r140	-0.575
GGUGUACCCAGUACUGCCATT against Cdk2	0.57
GGGACAAUGUACAUCUACUTT against Dnaaf6b	-0.199
CCCGAACCUUAGUAAAUGUTT against Psmd8	0.308
GCUUCAUGCACGGUUCUAUTT against Cib2	1.65
GGCCAAAGUCCAUUCAUUCTT against Olfr1120	1.31
GCAUCAAAUAGUGGUACCUTT against Lsm14a	-0.209
GCUGCACGUGAUCAUGGAUTT against Accs	0.852
GCACUAUGGGUGUCAUGGUTT against Mon1a	-3.1 (active)
UAGGAGAUAUCUGCUACCGTT against Fbxw16	-2.53 (active)
GGUCUUUAGCAAAUUGUUCTT against Lrrc6	2.02 (active)
GGAUGUAAAGAGGAAUCUCTT against Abca16	-0.748
GGAAUACCAUGUUACAAUUTT against Reln	0.816
GCAAUACCUCAGAAAAAGUTT against Tmem165	-4.14 (active)
GGUGACAAACCGAUACUUGTT against Cope	-0.966
GGUCACAUCGUCCUUACAGTT against Rps6ka4	-2.05 (active)
CCUGCUAAUGUUUGUAAGUTT against Sowahc	1.37
CCAUAGGUAUCAUUGCAAGTT against Tas2r139	-2.16 (active)
GGAAGCCAUUAUACAUGACTT against Uvrag	-0.261
GCACAGUAACCUAAAAUACTT against Tanc2	-1.48
GGAUUAUGCAAGUUACAUUTT against Nsf	-0.63

Sequence	z-score
GCAAUACGAAGGCGAAAGCTT against P3h4	-1.68
CCUUUAUGGGACACUAUUUTT against Alb	0.588
CCUAGUGAAUCCUCUCGUATT against Eqtn	0.178
GGAGGUUGGGAUGAAUUAUTT against Rab6b	4.26 (active)
CCUUUACUGUCCAUUCCGATT against Stxbp2	-0.533
CCUUGUACACGGAUUGAAUTT against Itga6	-0.192
GGAGAAACUUCUUUAAAGCTT against 5830427D03Rik	0.573
GGCCACUUGCCUAUUGUGATT against Anxa6	-0.343
GCUUGACCCUACACUACAGTT against Olfr1121	2.47 (active)
CGGGCUCUUGUAGAUUUCATT against Ccdc86	3.22 (active)
GGACUGAGUCAGAUUUACATT against Foxn2	-0.622
CCAAUGGUCAGGAGUGUAGTT against Prpsap2	-0.766
GCAACUUGGGAACUCUUUGTT against Pnpla7	-1.77
GGCACUUUUGAUUUCAGAUTT against Nrd1	3.52 (active)
CGUAUUCCAUGGUUUCCUATT against Whrn	0.111
GGAGACACUCGUCCUUUAUTT against Cyp20a1	-1.27
GGCAUUUCUGUUCUGUAAGTT against Sh3bgrl	-0.783
GGCGAAAACGGUAAAGCCUTT against H1f4	0.448
GGUGGAGUUUAAACUUACATT against Atp4b	5.64 (active)
GAGAAUGAGUUCUGCCCAGTT against Lhb	2.24 (active)
GGGCUGGCUACGAUAAGCUTT against Tes	1.53
GGAACUUAAGAACUUUCUATT against Calb1	2.3 (active)

Sequence	z-score
GGAGGUGACCUGUAAUCCCTT against Msmb	0.0151
GCCAGAAGACUGUAUACCATT against Rp9	-0.0396
GGACUUAUUUCUUUAAGGATT against Mmp17	-0.567
GGAUCUAAAGGUGAGUCAATT against Dcaf12l1	-0.388
GCAUAGUCUUGUUAACCAGTT against Poldip3	-0.689
CCACUCAAGAUCGAUACCUTT against Fgd1	0.167
GGUACUUCAUCGAUUCAGCTT against Zfp593	-0.561
CCUGGACAUAACCAAUGUATT against Glrp1	1.5
GGAAGAGGCUAUUGCAUCGTT against Atrnl1	-0.768
GGCAGUAAGGCUCCAAUCUTT against Tcp10a	-2.1 (active)
GGUGACUGAAAUCAAACACTT against Il9r	-1.71
GGCAUUGACGAGGAUGACCTT against Supt3	2.74 (active)
GGGAAUCAUUAAAUAGGAUTT against Arhgap26	-0.163
GGCAUCUCUGAGUUACAUUTT against Snu13	0.695
GGACUUCAACUUGAUGGAGTT against Add2	2.02 (active)
GGAAGAAGCACAAUUUGAATT against Selenof	-0.946
GGUGUUCUUUGACAGUGCCTT against Atp5d	0.107
GCUGAAUACAACGUGAGAUTT against Tdh	-4.05 (active)
GGUCAACUCUAAGAUGCUGTT against 9930012K11Rik	1.35
GCUGUGUGGACAAAGUCUGTT against Clec4b1	-0.398
